BaF3 tox: parental Ba/F3 viability inhibition as JAK2V617F counter-screen | CellTiter-Glo ATP luminescence | inhibition, % at 5.6 µM | 1.1% of 220,000 active;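 active = inhibition above a per-campaign cutoff, the mean inhibition of all tested compounds plus 3 SD, cut at about 27% in these data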
aSyn UTR inh: 5' untranslated region of α-synuclein, MLPCN primary screen; AID 1813; inhibition, % (tested at 7.5 µM); 0.82% of 300,000 active; alpha-synuclein 5'UTR reporter, inhibitor activity; in the data active = inhibition above about 60%; inconclusive = no clear call, values can overlap the other calls;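 note: H4 neuroglioblastoma cells stably carrying SNCA 5'UTR luciferase fusion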
Ba/F3 V617F tox: loss of viability in JAK2V617F-driven Ba/F3 cells. Ba/F3 EpoR-JAK2V617F viability, ATP luminescence. inhibition, % at 5.6 µM. 1.1% of 220,000 active;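 active = inhibition above the campaign mean plus 3 SD over all tested compounds, cut at about 24% in these data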;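 note: cytokine-independent growth of Ba/F3 cells driven by EpoR plus mutant JAK2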
KLF5 inhibitor: suppresses KLF5 promoter-driven expression; DLD-1 KLF5 promoter-luciferase reporter, luminescence; inhibition, % at 5 µM; 0.23% of 290,000 active; AID 1700;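 active = inhibition above a per-plate limit of that plate's mean compound inhibition plus 3 SD, cut at about 60% in these data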;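 note: higher means less KLF5 promoter-driven luciferase light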
IEC-6 tox: kills IEC-6 intestinal cells in KLF5 counter-screen; 0.78% of 290,000 active; IEC-6 cytotoxicity, luminescence viability; inhibition, % at 5 µM; in the data active = inhibition above about 22%
APP 5UTR inh: APP translation inhibition; SH-SY5Y APP 5'UTR-luciferase reporter, luminescence; inhibition, % at 2 µM; 0.82% of 190,000 active; AID 1285;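 active = inhibition above a set limit, derived from the sample mean plus 3 SD, cut at about 45% in these data; inconclusive = one replicate passes the limit while the other fails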
A number is an active result; . = inactive; ? = inconclusive; / = no result shown. Rows were chosen to be rich in hits. Some 2.1% of all compounds tested hit in one or more screens of this group.

SMILES	BaF3 tox	aSyn UTR inh	Ba/F3 V617F tox	KLF5 inhibitor	IEC-6 tox	APP 5UTR inh
COc1ccc(/C=N/Nc2ncnc(Cl)c2N)cc1OC	.	.	.	.	.	.
Cc1c(C(=O)N/N=C/C(C)C)[nH]c2c([N+](=O)[O-])cccc12	.	68.0	.	.	.	92.4
Oc1ccccc1-c1csc(-c2ccccc2)n1	.	.	.	.	.	.
CCCCc1ccc(N/C(N)=N/c2nc(C)cc(C)n2)cc1	35	.	41	.	.	/
CC(C)CCNC(=O)C(=O)Nc1cc2c3c(c1)CCC(=O)N3CCC2	/	.	/	.	.	/
CCN(CC)c1ccc(/C=C2/SC(=O)N(C(C)C)C2=O)o1	.	.	.	.	.	92.0
COC(=O)c1ccc(OS(=O)(=O)N(C)C)cc1	35.6	.	.	.	.	.
c1coc(CNc2nc3ccccc3s2)c1	/	.	/	.	.	/
Cn1c(Cc2ccccc2)[n+](C)c2ccccc21	68.9	.	66.6	.	.	.
COc1ccc(C(=O)N/N=C/c2c[nH]c3ccccc23)cc1	/	.	/	.	.	/
Cc1onc(-c2ccccc2Cl)c1C(=O)N1CCC(C)CC1	/	.	/	.	.	/
OC1(c2cccs2)CN(c2ccc(Cl)cc2)C2=[N+]1CCCC2 (configuration not stated)	32.2	.	.	.	.	.
COc1cccc(/C=C2\SC(=S)N(c3cccnc3)C2=O)c1OC	.	.	.	.	.	.
Cc1nn(-c2ccc(Cl)cc2)c(Cl)c1/C=N/NC(=O)c1ccc(NS(=O)(=O)c2cccs2)cc1	/	.	/	/	/	/
CCCCn1c(=N)n(CC(O)COc2ccccc2)c2ccccc21 (configuration not stated)	.	.	.	.	.	.
CCCCCc1ccc(CC(=O)N2CCOCC2)cc1	/	.	/	.	.	/
O=C(Nc1nc2cc3c(cc2s1)OCO3)c1ccco1	.	80	.	.	.	/
CCN(CC)S(=O)(=O)c1cccc(C(=O)N/N=C/c2cccc(O)c2O)c1	.	66	.	.	.	50
CC[n+]1c(/C=C2/C=C(C)CC(C)C2)sc2ccccc21 (configuration not stated)	55	.	60	.	.	.
CN1/C(=C\C=O)C(C)(C)c2ccccc21	48.5	.	39.4	.	.	.
CCCCCCc1nc2ccccc2c(=O)n1NC(=O)c1c(O)c2cccc3c2n(c1=O)CC3	.	/	.	.	.	.
COc1cccc(CNC(=O)C2CCC(=O)N(C3CC3)C2)c1OC (configuration not stated)	/	.	/	.	.	/
O=C(Cn1cnc2ccccc21)NCc1ccccc1	.	.	.	.	.	.
CC(=O)c1ccc(NS(=O)(=O)c2ccc(-c3cnc(C4CC4)o3)cc2)cc1	/	.	/	.	.	/
O=S(=O)(c1ccc(F)c(F)c1F)N1CCN(C(=S)Nc2ccccc2)CC1	.	.	.	.	.	.
SMILES	BaF3 tox	aSyn UTR inh	Ba/F3 V617F tox	KLF5 inhibitor	IEC-6 tox	APP 5UTR inh
COc1cccc(/C=N/Nc2ncnc(N)c2[N+](=O)[O-])c1OC	.	.	.	.	.	.
CC(C)(C)NC(=O)COc1coc(CN2CCN(Cc3ccccc3)CC2)cc1=O	/	.	/	.	.	/
Cc1ccc(-n2c(=O)c(C#N)cc3c(=O)n4ccccc4nc32)cc1	.	.	.	.	.	.
CC1CCc2nc(NC(=O)c3ccco3)sc2C1 (configuration not stated)	.	88	.	.	.	.
COc1cccc(-n2nc(C(N)=O)c(O)cc2=O)c1	.	.	.	.	.	.
Oc1ccc(/C=N/N=C/c2ccc(O)c(O)c2)cc1O	/	.	/	.	.	/
Cc1ccc(NC(=S)NC(=O)c2ccc(F)cc2)cc1S(=O)(=O)Nc1cccc(Cl)c1	.	81	.	.	.	.
CC(OC(=O)c1nc(Cl)ccc1Cl)C(=O)Nc1ccccc1F (configuration not stated)	/	.	/	/	/	/
O=C(O)/C=C/c1ccc([N+](=O)[O-])o1	.	.	.	.	.	.
COc1cc2c3nnc(-c4ccc(F)cc4)c-3cn(Cc3ccccc3F)c2cc1OC	.	/	.	.	.	53
Cc1c(/N=C(\[O-])Nc2ccc(Br)cc2)sn[n+]1C	.	89	.	.	.	/
CN(C)c1ccc(/C=C(\C#N)C(=O)c2ccccc2)cc1	.	.	.	.	.	/
